# Laboratory results taken from ChEMBL document CHEMBL4513141, “CO-ADD screening of NIH (USA) - Clinical Collection” (2021).
# Measured potencies and affinities stand elsewhere.
# Experiments:
# Klebsiella pneumoniae = conditions: Concentration 20 uM; ASSAY_TEST Inhibition of Bacterial Growth; detection method Absorption (OD600); MEDIA CAMHB; plate type 384well; NBS; CORNING #3640; time 18 hr
# Candida albicans = conditions: 20 µM
# Cryptococcus neoformans = conditions: Concentration 20 uM; ASSAY_TEST Inhibition of Fungal Growth; detection method Resazurin; Absorption (OD600-OD570); plate type 384well; NBS; CORNING #3640
Compound,Inhibition (Klebsiella pneumoniae),Inhibition (Candida albicans),Inhibition (Cryptococcus neoformans)
Nc1ncnc2c1ncn2[C@@H]1O[C@H](CO)C[C@@H]1O.O,6%,5.13%,-7.2%
CC1=C(/C=C/C(C)=C/C=C/C(C)=C\C(=O)O)C(C)(C)CCC1 [ISOTRETINOIN],9.94%,1.42%,-2.4%
C[C@]12C=CC(=O)C=C1CC[C@@H]1[C@@H]2C(=O)C[C@@]2(C)[C@H]1CC[C@]2(O)C(=O)CO [PREDNISONE],18.73%,1.91%,-7.34%
COc1nc(C)nc(Cl)c1NC1=NCCN1.Cl [MOXONIDINE HYDROCHLORIDE],3.54%,3.01%,0.52%
CC[C@@]1(O)C(=O)OCc2c1cc1n(c2=O)Cc2cc3c(CN(C)C)c(O)ccc3nc2-1.Cl [TOPOTECAN HYDROCHLORIDE],17.31%,1.75%,-3.31%
CCCC(CCC)C(=O)O [VALPROIC ACID],1.95%,5.05%,-4.42%
CC(C[N+](C)(C)C)OC(N)=O.[Cl-] (stereo not given) [BETHANECHOL CHLORIDE],8.32%,0.53%,0.14%
CCC(C)(C)/N=C(\NC#N)Nc1cccnc1,-0.95%,3.82%,-26.21%
N=c1cc(N2CCCCC2)nc(N)n1O,8.77%,2.93%,-7.74%
CC(CCCCC(=O)Nc1ccc(C(F)(F)F)cc1)NCCc1c[nH]cn1.O=C(O)/C=C\C(=O)O.O=C(O)/C=C\C(=O)O (stereo not given),6.44%,2.76%,-4.87%
Cn1ccnc1S [METHIMAZOLE],12.71%,5.56%,0.77%
COc1cc(/C=C/c2ccc(O)cc2)cc(OC)c1 [PTEROSTILBENE],7.46%,3.65%,-0.34%
CC[C@H](C)C(=O)O[C@H]1C[C@@H](C)C=C2C=C[C@H](C)[C@H](CC[C@@H]3C[C@@H](O)CC(=O)O3)[C@H]21 [LOVASTATIN],12.43%,17.1%,-5.68%
Nc1nc2c(ncn2COC(CO)CO)c(=O)[nH]1 [GANCICLOVIR],11.05%,0%,-0.42%
CC1Cc2ccccc2N1NC(=O)c1ccc(Cl)c(S(N)(=O)=O)c1 (stereo not given) [INDAPAMIDE],9.63%,-0.23%,-0.18%
